PubChem BioAssay AID588456 (National Center for Advancing Translational Sciences (NCATS), 2011)
Out of some 390,000 compounds screened, about 55 (0.01%) were called active. The call rests on the fitted dose curve; in most records, active means well fitted inhibition curve with a large enough effect; inconclusive means small, poorly fitted or top-dose-only effect; inactive means no such curve, though single readings can be large or run the other way. Not all results are given here.

molecular target: Thioredoxin reductase 1, cytoplasmic (Rattus norvegicus) (UniProt O89049); assay: qHTS Assay for Substrates of Mammalian Selenoprotein Thioredoxin Reductase 1 (TrxR1): qHTS; conditions: purified TrxR1 substrate turnover, NADPH consumption readout; series mostly up to 114 µM; activity change, negative = substrate turnover: at the top concentration; further: nearly all actives have a fitted effect of over 50% in size
Excerpt: The selenoprotein thioredoxin reductase (TrxR; EC 1.8.1.9) is a FAD containing homodimeric pyridine nucleotide-disulfide oxidoreductase with many cellular roles. Together with NADPH and its prime substrate thioredoxin (Trx), the enzyme forms the core of the Trx system. The mammalian Trx system exerts a wide spectrum of functions including redox regulation, antioxidant defense, regulation of transcription factors as well as support of cell growth and replication. Many of these functions involve the reduction of Trx, which may subsequently reduce a number of different substrates including ribonucleotide reductase, peroxiredoxins or NFkB. Mammalian TrxR itself also has a broad substrate specificity, reducing both protein and non-protein substrates, including low molecular weight compounds such as dehydroascorbate, lipoic acid, ubiquinone, and juglone. In addition, several drugs in clinical use for anticancer treatment are indeed known to target TrxR1.
This BioAssay is a validation of an NADPH fluorescence-based, dual-purpose qHTS rTrxR1 assay designed to find potential inhibitors and substrates of rTrxR1. For this particular BioAssay, actives are potential substrate. See related BioAssay for inhibition data deposition.
NIH Molecular Libraries Probe Production Network [MLPCN]
NIH Chemical Genomics Center [NCGC]
Assay Provider: Elias Arner, Karolinska Institute
Assay protocol: 2 uL of reagents (buffer in column 4 as negative control and 90 nM rTrxR1 in columns 1-3 and 5-48) were dispensed into Greiner black solid-bottom 1,536-well assay plates, followed by 1 uL of NADPH (400 uM final concentration) to each well. The plates were centrifuged at 1000 rpm for 15 seconds and subsequently incubated for 5 min at room temperature (~22 deg C) to allow for rTrxR1 reduction. Compounds (23 nL) were then transferred via Kalypsys pin tool equipped with 1536-pin array (10 nL slotted pins, V&P Scientific, San Diego, CA). In addition, a duplicate 2-fold serial dilution of the control compounds auranofin, a known gold-based TrxR1 inhibitor, and juglone (5-hydroxy-1,4-naphthoquinone), a natural TrxR1 substrate, were pin-transferred to columns 2 and 3, respectively. After incubation for 15 min at room temperature (~22 deg C), 1 uL of selenite (400 uM final concentration) were dispensed to each well. The plate was immediately transferred to a ViewLux high-throughput CCD imager (PerkinElmer), wherein kinetic measurements of NADPH fluorescence (Ex 340 nm, Em 450 nm) were acquired (8 minute kinetic read, see Table 1). Read 1 was utilized to assess the capacity of a compound to serve as an rTrxR1 substrate, i.e. a decrease in NADPH fluorescence compared to the no-compound background is an indication of a substrate behavior for that particular compound. For inhibitory activity of a compound, delta values, computed as the difference in fluorescence intensity between the first and last reads of an 8-minute time kinetic window, were used. All reagents were diluted in an assay buffer consisting of 50 mM Tris-HCl, pH 7.5, 2 mM EDTA, and 0.01% Tween-20.
Throughout the screen, reagent bottle and all liquid lines were made light-tight to minimize reagent degradation. All screening operations were performed on a fully integrated robotic system (Kalypsys, San Diego, CA) containing one RX-130 and two RX-90 anthropomorphic robotic arms (Staubli, Duncan, SC). Library plates were screened starting from the lowest and proceeding to the highest concentration, and a 'double-pinning' step of the highest concentration was required to access higher concentrations of compounds. Vehicle-only plates, with DMSO being pin-transferred to the columns 5-48, were inserted uniformly at the beginning and the end of each library in order to monitor and record any shifts in the background, which can be affected by reagent dispensers or loss in enzyme activity over time. […]
On the % scale 0 is the no-effect control and ±100 the full control effect.

Thioredoxin reductase 1, cytoplasmic (Rattus norvegicus), sequence (O89049 whole entry, looked up): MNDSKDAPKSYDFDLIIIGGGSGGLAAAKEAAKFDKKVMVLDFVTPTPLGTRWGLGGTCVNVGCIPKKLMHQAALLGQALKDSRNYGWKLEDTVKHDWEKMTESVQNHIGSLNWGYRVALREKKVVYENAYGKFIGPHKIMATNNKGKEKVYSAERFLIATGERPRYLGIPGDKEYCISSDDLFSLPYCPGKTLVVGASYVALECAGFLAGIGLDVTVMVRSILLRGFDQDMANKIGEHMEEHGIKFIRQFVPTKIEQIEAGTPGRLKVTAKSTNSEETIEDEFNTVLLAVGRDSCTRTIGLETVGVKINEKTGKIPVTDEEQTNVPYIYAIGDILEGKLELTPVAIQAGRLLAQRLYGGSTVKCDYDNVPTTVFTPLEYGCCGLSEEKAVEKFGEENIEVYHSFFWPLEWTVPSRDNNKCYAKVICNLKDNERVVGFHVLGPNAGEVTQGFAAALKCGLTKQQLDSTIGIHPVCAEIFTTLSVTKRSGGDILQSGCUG

| SMILES | activity change, negative = substrate turnover |
| --- | --- |
| Nc1ccc(/C=C/c2ccnc3ccccc23)c([N+](=O)[O-])c1 | 7.22% [at 0.0914 µM] (inactive) |
| O=C(CCCn1c(=O)c2cccn2c2cccnc21)NCc1ccc(F)cc1 | 11.5% (inactive) |
| Cc1ccc(S(=O)(=O)N2CCN(c3nc(-n4cnc5ccccc54)nc4ccccc34)CC2)cc1 | 21.2% (inactive) |
| CSc1n[nH]c(-c2ccco2)n1 | -1.88% (inactive) |
| CN(C)c1ccc(/C=C2\C=Cc3ccccc32)cc1Br | -5.98% (inactive) |
| O=C(Nc1ccc2nc(SCCOc3ccccc3)sc2c1)c1ccco1 | 1.62% (inactive) |
| Cn1nnnc1SCCCNCc1cccc(OCc2ccc(Cl)cc2)c1 | 1.64% (inactive) |
| COc1ccc(/C=C/c2ccccn2)cc1OC | 10.2% (inactive) |
| Cc1csc(NCC(=O)c2c[nH]c3ccccc23)n1 | 2.82% (inactive) |
| Nc1nc(N)c(N=O)c(N)n1 | -7.44% (inactive) |
| OC(CBr)C[n+]1cccc2cc(Br)ccc21 (stereo unspecified) | -10.1% (inactive) |
| O=C(c1cnn2c1NC(=C1CC1)C=C2C(F)F)N1CCc2ccccc2C1 | -0.0564% (inactive) |
| Cc1cccc(CN2Cc3cccc4c3[C@H](C=CC4)CC2=S)c1 | 0.496% (inactive) |
| Cc1cc[n+](C2CCCCC2)cc1 | 7.57% (inactive) |
| COc1cccc(Nc2nc3ccccc3c3nncn23)c1 | 4.82% (inactive) |
| CC(NC(=O)c1cc(Sc2ccc(F)cc2F)nc2ccccc12)c1ccccc1 (stereo unspecified) | -8.64% [at 57.1 µM] (inactive) |
| Cc1ccc2cccc(NC(=O)c3ccc(OC(C)C)cc3)c2n1 | -3.98% (inactive) |
| CCc1ccc(Sc2cc(C(=O)NCCCOC(C)C)c3ccccc3n2)cc1 | -2.53% [at 57.1 µM] (inactive) |
| Nc1ncnc2c1c(I)cn2[C@@H]1C[C@H](N)[C@@H](O)[C@H]1O | 9.12% [at 57.1 µM] (inactive) |
| Cc1ccc(NC(=O)c2cc3cc(C)ccc3n2C)cc1 | 39.4% (inactive) |
| O=C1COc2ccc(-c3csc(-c4ccc(Cl)cc4)n3)cc2N1 | 2.22% (inactive) |
| CC(C)(C)c1ccc(C(=O)C[n+]2cccc3cc(Cl)ccc32)cc1 | -5.71% (inactive) |
| OC(Cc1ccc2ccccc2n1)c1ccc(Cl)c(Cl)c1 (stereo unspecified) | 8.06% (inactive) |
| CO[C@H]1O[C@@H]2O[C@@]3(C)CC[C@@H]4[C@@H](C)CC[C@@H]([C@H]1C)[C@@]24OO3 | 0.883% (inactive) |
| CCOC(=O)c1cc(-c2ccccc2)n(-c2cccc(C(=O)Nc3cc(OC)cc(OC)c3)c2)c1C | 3.42% [at 57.1 µM] (inactive) |
| CCOC(=O)c1c(C)[nH]c(CCC(=O)Nc2ccc(OC)c(OC)c2)c1C | -1.04% [at 57.1 µM] (inactive) |

| SMILES | activity change, negative = substrate turnover |
| --- | --- |
| CCc1ccccc1NC(=O)Cn1c(=O)n(-c2cccc(C)c2)c(=O)c2c1c1cc(OC)ccc1n2C | 9.12% (inactive) |
| CN(CCC#N)c1ccc(C=O)cc1 | -11.2% (inactive) |
| COc1ccccc1N1CCN(C2C(=O)c3ccccc3N2C(C)=O)CC1 (stereo unspecified) | 1.92% [at 57.1 µM] (inactive) |
| CCOc1ccc(NC(=O)C(CC(C)C)N2Cc3ccccc3C2=O)cc1 (stereo unspecified) | -4.22% (inactive) |
| CN(C)CCCn1c(-c2ccc(Cl)cc2)csc1=Nc1ccccc1 | -1.54% [at 57.1 µM] (inactive) |
| CC1(C)CCc2cc(S(=O)(=O)N3CCN(c4nc(-c5cccs5)nc5ccccc45)CC3)ccc2O1 | 2.89% (inactive) |
| C=C1C=C(C)n2ncc(C(=O)Nc3ccccc3O)c2N1 | 1.54% (inactive) |
| COC(=O)C1=C(C(=O)OC)[C@@H]2N(Cc3ccccc3)c3ccccc3[C@@]23C[C@@H](C(=O)OC)N(S(=O)(=O)c2ccc(C(F)(F)F)cc2)C3=N1 | -10.9% (inactive) |
| CCOc1ccc(N2CC(C)Cn3c2nc2c3c(=O)n(Cc3c(F)cccc3Cl)c(=O)n2C)cc1 (stereo unspecified) | -1.89% (inactive) |
| C=C1C=C(C(F)F)n2ncc(C(=O)NCCc3ccccc3OC)c2N1 | -2.11% (inactive) |
| Cc1ccc(NC(=O)C(Cc2ccccc2)NS(=O)(=O)c2ccc3c(c2)oc(=O)n3C)cc1C (stereo unspecified) | -0.578% (inactive) |
| CCOc1ccc(Nc2ncnc3scc(-c4ccc(OC)cc4)c23)cc1 | 3.1% [at 57.1 µM] (inactive) |
| COc1cccc(CNCCSc2nnnn2C)c1OCc1ccccc1Cl | 8.42% [at 11.4 µM] (inactive) |
| Cc1ccc(Cn2cnc3c(cnn3C(C)(C)C)c2=O)c(F)c1 | 1.87% (inactive) |
| COc1cc(C(=O)Nc2ccc(OCc3cc(=O)n4ccc(C)cc4n3)cc2)cc(OC)c1OC | 8.56% [at 57.1 µM] (inactive) |
| CC1CCCN(c2nc3c(S(=O)(=O)c4ccc(C(C)C)cc4)nnn3c3ccsc23)C1 (stereo unspecified) | 29.8% (inactive) |
| Cc1[nH]c2ccccc2c1C(=O)C(=O)N(C)c1ccccc1 | 1.64% (inactive) |
| CN(CC(=O)Nc1ccccc1F)S(=O)(=O)c1ccc2c(c1)c(=O)n(C)c(=O)n2C | 7.12% (inactive) |
| COc1ccccc1CNC(=O)C(=O)NCC(c1ccco1)S(=O)(=O)c1ccc(F)cc1 (stereo unspecified) | -4.27% [at 57.1 µM] (inactive) |
| CCOc1ccccc1CNC(=O)C1CCCN(S(=O)(=O)c2ccc3c(ccn3C)c2)C1 (stereo unspecified) | 6.22% [at 57.1 µM] (inactive) |
| CN(Cc1ccccc1)c1ccc(/C=C/c2ccnc3ccccc23)cc1 | -8.75% (inactive) |
| Oc1ccccc1-c1nc(/C=C/c2ccc(F)cc2)no1 | 6.31% (inactive) |
| CC(C)Cn1c(-c2ccc(S(=O)(=O)N3CCOCC3)cc2)csc1=Nc1cc(Cl)ccc1Cl | 3.11% (inactive) |
| COc1cc(OC)c(OC)cc1/C=C1\C=Cc2ccccc21 | 6.44% [at 0.0914 µM] (inactive) |
| Cc1cccc(C(=O)N2CCc3cc(CNC(=O)Cc4ccc(F)cc4)ccc32)c1 | -5.32% [at 57.1 µM] (inactive) |
